The source of these data is PubChem BioAssay AID651965 (National Center for Advancing Translational Sciences (NCATS), 2013).

SMILES strings stand for the structures. Among all 340,000 compounds or so, about 6,400 (1.9%) were called active. Another 4% or so got no clear call; they are omitted. This excerpt belongs to a sample that is enriched for actives. Unmarked numbers belong to inactive results. Calls come from the whole dose curve; as a rule, active = well fitted falling curve with a large enough effect; inconclusive = small, poorly fitted or top-dose-only effect; inactive = no such curve, though single readings can be large or run the other way.
Potency is the fitted concentration of half-maximal effect.

Chain of ATP-dependent Clp protease proteolytic subunit (Bacillus subtilis (strain 168)) (P80244 whole entry, looked up): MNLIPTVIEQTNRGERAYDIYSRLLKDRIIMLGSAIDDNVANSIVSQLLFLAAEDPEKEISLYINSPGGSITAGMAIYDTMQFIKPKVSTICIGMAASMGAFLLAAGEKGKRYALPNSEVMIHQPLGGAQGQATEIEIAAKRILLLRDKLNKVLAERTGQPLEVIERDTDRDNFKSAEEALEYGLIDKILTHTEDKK

This assay addresses ATP-dependent Clp protease proteolytic subunit (Bacillus subtilis (strain 168)) (UniProt P80244). Kind of assay: qHTS Assay for Activators of ClpP. Note: the source files actives as falling curves though it sought activators and does not explain the sign; nearly all actives have a fitted effect of over 65% in size. The settings on record: purified B. subtilis ClpP, FRET peptide cleavage, 20 min; series mostly up to 57.5 µM; activity change, negative = active: at the top concentration. A digest of the protocol:
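Purified B. subtilis ClpP, 10 microg/mL final in Tris/HCl pH8 with KCl, BSA, glycerol and Tween-20, cleaved an Abz/nitrotyrosine-quenched decapeptide. Fluorescence (ex 320, em 430) was read at 0 and 20 min at room temperature. Delta was normalized to 5.8 microM ADEP and DMSO/no-enzyme controls.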
Background: Quantitative high-throughput screening tests each substance at several concentrations.
Regarding `COC(=O)Cn1c(=NC(=O)CSCC(=O)Nc2cc(C)on2)sc2ccccc21`, the “activity change, negative = active” value was -15.6%.

As to `COc1cc2c(=O)n(C)c3ccccc3c2cc1OC`, the “activity change, negative = active” value was -13.6%. Regarding `CC1=C(C)CC2C(=O)N(c3cccc4ccccc34)C(=O)C2C1` (stereo not given), the “activity change, negative = active” value was -0.206%. Consider `CCc1nc2ccc(C(=O)NCc3ccc(OC)cc3)cn2c1N(CC)Cc1cccc(Br)c1`, for which the “activity change, negative = active” value is -26.8%. For the molecule `CCCNC(=O)c1cc2c(c(-c3cccc(-c4ccc(C#N)cc4)c3)n1)[C@@H](CCO)N(C(=O)CC)C2`, the “activity change, negative = active” value is -7%. On to `CC(=O)NC(c1ccccc1)c1nc(-c2ccccc2C)cs1` (stereo not given), for which the “activity change, negative = active” value is -4.42%. On to `COC(=O)Cn1c2ccc(C)cc2c2nc(C)sc21`, for which the “activity change, negative = active” value is 0.6%. With `Cc1ccc(-c2cc(C(=O)NC3CCN(Cc4ccccc4)CC3)c3ccccc3n2)cc1`, the “activity change, negative = active” value is -0.514%. With `CC(C)(C)CC(=O)Nc1nc(C(N)Cc2ccc(C(F)(F)F)cc2)cs1` (stereo not given), the “activity change, negative = active” value is -1.68%. `COc1ccc(S(=O)(=O)N[C@@H]2C=C[C@@H](CC(=O)N3CCc4ccccc4C3)O[C@@H]2CO)cc1`: the “activity change, negative = active” value is 0.958%. `CN1OC[C@@H]2CN(S(=O)(=O)c3cccc4ccccc34)[C@H](c3ccc(N4CCCCC4)cc3)C[C@@H]21`: the “activity change, negative = active” value was -4.18%.

For the molecule `CC(CCCc1ccccc1)NC(=O)c1nn(-c2ccc(Cl)cc2)nc1CO` (stereo not given), the Potency was 31.6 µM (active).

Turning to `Cc1nn(CC(=O)O)c(=O)c2cc3cc(F)ccc3n12`, the Potency is 28.2 µM (active). As to `COc1ccc(C(=O)OCC(=O)Nc2ccc3[nH]c(=O)[nH]c3c2)c(OC)c1OC`, the “activity change, negative = active” value is -5.3%. Consider `COCCn1c(C)cc(C(=O)COC(=O)CNC(=O)c2ccco2)c1C`, for which the “activity change, negative = active” value is -1.27%.

Consider `CCc1nc2c(OCCOc3ccccc3)cccn2c1N(C=O)Cc1ccc(OC)cc1`, for which the “activity change, negative = active” value was -3.9%. With `O=C(c1cncc(Br)c1)N1CCN(c2ccc([N+](=O)[O-])cc2)CC1`, the Potency is 28.2 µM (active). As for `Cc1nn(Cc2ccccc2)c(C)c1C(=O)NCCCN1CCCC1=O`, the “activity change, negative = active” value was 0.973%. Still for that read-out and setting: to `CCCCC(O)C1=C[N+](=O)CC=C1` (stereo not given) belongs -4.82%; to `COc1ccc(C(O)c2nc(-c3ccc4c(c3)OCO4)cs2)cc1` (stereo not given), 0.0628%. Turning to `Cc1cc(NC(=O)CSc2nc3ccccc3n2CC(C)C)no1`, the “activity change, negative = active” value is -2.44%. For `Cc1c(C(=O)OCC(=O)N(CCC#N)c2ccccc2)oc2c1ccc1ccccc12`, the Potency was 25.1 µM (active).

`COc1nc(NCc2ccc(Cl)cc2)nc(OC)n1`: the “activity change, negative = active” value was -1.49%. `O=C(NCC(F)(F)F)c1ccc(S(=O)(=O)NCCc2ccc3c(c2)OCCO3)cc1`: the “activity change, negative = active” value was 1.64%. For `CC(=O)Nc1cc(C(=O)NCc2ccc(F)cc2)ccc1Sc1ccc(F)cc1`, the “activity change, negative = active” value was 0.223%.

Take `NS(=O)(=O)c1ccc(NC(=O)COC(=O)c2c3c(nc4ccccc24)/C(=C\c2ccc4c(c2)OCO4)CCC3)cc1`: the “activity change, negative = active” value was -0.175%. On the same count and under the same terms, the same measure for `Cc1ccc(C(O)c2ncc(-c3ccccc3F)[nH]2)cc1F` (stereo not given): 0.929%; for `O=C(OCc1cn([C@H]2C[C@H](c3ccccc3)N(C(=O)c3cccs3)C[C@@H]2O)nn1)c1ccccc1`: 0.361%. For the molecule `CC(C)C[C@@H](COCc1ccc(Cl)cc1)N1CCN(C(=O)c2ccc(Cl)cc2Cl)CCC1=O`, the “activity change, negative = active” value was -4.04%. On the same count and under the same terms, to `CCOc1ccc(CCNC(=O)Cn2nc(CC)n3c(cc4sc(CC)cc43)c2=O)cc1OCC` belongs -1.22%; to `COc1ccc(CNc2nc(-c3ccc(Cl)cc3)cc(C(F)(F)F)n2)cc1`, 4.07%; to `OC[C@@H]1CN(Cc2cccs2)C[C@H](n2cnc3c(NC4CCCC4)ncnc32)O1`, -2.11%. Turning to `CCc1nnc(NC(=O)CCN(c2ccc(C)cc2)S(=O)(=O)c2ccccc2)s1`, the “activity change, negative = active” value is -1.33%. For the molecule `CCCCN1CC(N2CCN(Cc3cccc(C)c3)CC2)CS1(=O)=O` (stereo not given), the “activity change, negative = active” value was 0.479%. As to `OC[C@@H]1CN(Cc2cccs2)C[C@H](n2cnc3c(Nc4ccccc4)ncnc32)O1`, the “activity change, negative = active” value was -29.3%. Regarding `C=CCNC(=O)CSc1nc2sc(C)c(C)c2c(=O)[nH]1`, the “activity change, negative = active” value is -1.33%. As for `CCOc1ccc(CCN2C(=S)N([C@@H](CC(C)C)CN3CCC[C@@H]3CN3C(=S)NC[C@@H]3Cc3ccc(O)cc3)C[C@@H]2CC(C)C)cc1`, the “activity change, negative = active” value was -1.86%. With `COc1ccc(C(C(=O)NCc2ccccc2)n2c(=O)c(-c3ccccc3)nc3ccccc32)cc1` (stereo not given), the Potency was 28.2 µM (active).

In the case of `Cc1ccc(-c2ccc(=O)n(CC(=O)NCCCN3CCCCC3)n2)cc1`, the Potency is 14.1 µM (active). For the molecule `CCOC(=O)c1cc2cc(C)ccc2[nH]1`, the Potency is 14.1 µM (active). As to `OC[C@@H]1CN(Cc2ccc(-c3ccccc3)cc2)C[C@H](n2cnc3c(NC4CCCC4)ncnc32)O1`, the “activity change, negative = active” value is -2.78%.

Consider `COc1ccc(Cn2ccnc2SCC(=O)NCc2ccco2)cc1`, for which the “activity change, negative = active” value is -2.28%. With `CC1(C(=O)NS(=O)(=O)c2cccc(F)c2)CCN1C(=O)Cc1cc(F)ccc1F` (stereo not given), the “activity change, negative = active” value was 0.531%. For the molecule `N#CCCN(C(=O)COC(=O)c1ccc(S(=O)(=O)N2CCCCCC2)cc1)c1ccccc1`, the “activity change, negative = active” value was 1.35%. The same measure, in the same setting: the same measure for `CC1=CC(C)(C)Nc2ccc(OC(=O)CN3C(=O)C4CCCCC4C3=O)cc21` (stereo not given): -0.0791%.

As to `CCC(C)(C)NC(=O)C(c1ccc(O)cc1)N(C(=O)Cn1nnc2ccccc21)c1ccc(NC(C)=O)cc1` (stereo not given), the “activity change, negative = active” value is -0.392%. For the molecule `C=CCn1c(-c2ccc(Cl)cc2)ccc(C#N)c1=O`, the Potency is 28.2 µM (active). On to `[O-][n+]1onc2c1CCc1[nH]c(-c3ccccc3)nc1-2`, for which the Potency is 28.2 µM (active). Turning to `Fc1ccc(Nc2nc(SCc3ccccc3Cl)nc3ccccc23)cc1`, the Potency is 31.6 µM (active). In the case of `CS(=O)(=O)/C(C#N)=C/c1cccn1S(=O)(=O)c1ccc([N+](=O)[O-])cc1`, the “activity change, negative = active” value is -2.66%.
